Here are results for 40 molecules from PubChem BioAssay (Tox21).

Results filed as inconclusive are left out. A call without a number means that no potency is given here. A number with no mark means an inactive call. The source made the active and inactive calls. Calls come from the whole dose curve.
Potency is the fitted concentration of half-maximal effect.

A short description of the experiment: p53 small molecule agonists, cell-based qHTS assay with human liver microsomes: qHTS cell viability counter screen (AID 1963579). Note: nearly all actives have a fitted effect of over 45% in size. The note with it: p53RE-bla HCT-116 viability, ATP luminescence, 16 h, HLM; series mostly up to 66 µM. An excerpt: National Center for Advancing Translational Sciences [NCATS]
Division of Preclinical Innovation [DPI]
U.S. Environmental Protection Agency [EPA]
National Institutes of Environmental Health Sciences [NIEHS]
National Toxicology Program [NTP]
U.S. Food and Drug Administration [FDA]
p53, a tumor suppressor protein, is activated following cellular insult, including DNA damage and other cellular stresses. The activation of p53 regulates cell fate by inducing DNA repair, cell cycle arrest, apoptosis, or cellular senescence. The activation of p53, therefore, is a good indicator of DNA damage and other cellular stresses. […] The activation of the reporter gene under culture conditions can be detected by fluorescence intensity. This cell line was used to screen the Tox21 10K compound library in the condition of presence of human liver microsomes and to identify agonists that activate the p53 signaling pathway after in vitro metabolic activation (Ooka et al., Archive of Toxicology 96:1975-1987, 2022).
Tox21 Assay Protocol Summary:
The p53RE-bla cells were dispensed at 4,000cells/3ul/well in 1536-well black-clear bottom plates. After the assay plates were incubated at 37 C, 5% CO2 incubator for 5 hours, 23 nL of compounds dissolved in DMSO, positive controls or DMSO only was transferred to the assay plate. Following compound addition, 3 uL of human liver microsomes (XenoTech, Kansas City, KS) at final concentration of 0.5 mg/mL and 1uL of B-Nicotinamide adenine dinucleotide 2'-phosphate (NADPH) at final concentration of 0.5 mg/mL were transferred to the assay plate. The plates were incubated at 37 C for 16 hours. 1 uL of LiveBLAzer detection mixture was added to each well and the plates were incubated at room temperature in the dark for 2 h. Fluorescence intensity at 460 and 530 nm emission and 405 nm excitation were measured by an Envision plate reader. For cell viability readout that measures cytotoxicity, 4 ul/well of CellTiter-Glo reagent was added into the assay plates using a Flying Reagent Dispenser. After 30 min incubation at room temperature, the luminescence intensity in the plates was measured using a ViewLux plate reader.
As to `COc1ccc2nc(SCc3ncc(C)c(OC)c3C)[nH]c2c1`, the Potency entry is “inactive”.

In the case of `CC(CC1c2ccccc2CCc2ccccc21)CN(C)C` (stereo not given), the Potency entry is “inactive”.

For `CCCCCCOc1ccc(N)cc1`, the Potency entry is “inactive”.

As to `C=CC(=C)CC/C=C(\C)CCC=C(C)C`, the activity change, negative = cytotoxicity was 1.39% [at 13.5 µM].

Consider `NC[C@H]1O[C@H](O[C@H]2[C@H](O[C@@H]3O[C@H](CO)[C@@H](O)[C@H]3O)C(O)[C@H](N)C[C@@H]2N)[C@H](N)[C@@H](O)[C@@H]1O` (stereo not given in full), for which the activity change, negative = cytotoxicity is 26.1% [at 5.99 µM].

`Cc1cc(F)ccc1-c1cc(N2CC[C@@H](O)[C@H]2CO)ncc1N(C)C(=O)C(C)(C)c1cc(C(F)(F)F)cc(C(F)(F)F)c1`: the Potency is 14.3 µM (active).

On to `Cc1c(Cl)cccc1Nc1ccccc1C(=O)O`, for which the Potency result was “inactive”.

For `C/C=C(\C)C=O`, the Potency entry was “inactive”.

Turning to `C[C@H](CCC(=O)NCC(=O)O)[C@H]1CC[C@H]2[C@@H]3[C@H](O)C[C@@H]4C[C@H](O)CC[C@]4(C)[C@H]3C[C@H](O)[C@]12C`, the Potency result is “inactive”.

In the case of `Cc1ccc(OC(=O)c2ccccc2O)cc1`, the Potency result was “inactive”.

Turning to `C[C@H](O)C(=O)Nc1c(I)c(C(=O)NC(CO)CO)c(I)c(C(=O)NC(CO)CO)c1I`, the Potency entry was “inactive”.

For the molecule `C[C@H](CN1CCCC1)C(=O)c1ccc(C(F)(F)F)cc1`, the Potency entry was “inactive”.

For the molecule `CC1(c2ccccc2)OC(C(=O)O)=CC1=O` (stereo not given), the Potency entry was “inactive”.

`CNC(=O)N(c1ccccc1)c1ccccc1`: the Potency result is “inactive”.

Take `NC1CCN(c2nc3c(cc2F)c(=O)c(C(=O)O)cn3-c2ccc(F)cc2F)C1` (stereo not given): the Potency result was “inactive”.

Regarding `O=CN1CCCCC1`, the Potency entry is “inactive”.

Consider `CCN(CC)CCOCCOC(=O)C1(c2ccccc2)CCCC1`, for which the Potency entry is “inactive”.

`CCN(CC)C(=O)N(CC)CC`: the Potency entry was “inactive”.

For the molecule `Oc1c(Br)cc(Br)c2cccnc12`, the Potency result is “inactive”.

In the case of `N#Cc1ccc(C/C(=N/NC(=O)Nc2ccc(OC(F)(F)F)cc2)c2cccc(C(F)(F)F)c2)cc1`, the Potency result is “inactive”.

For the molecule `Cc1cccc(Nc2ccncc2S(=O)(=O)NC(=O)NC(C)C)c1`, the Potency result was “inactive”.

With `CC(C(=O)O)c1ccc2c(c1)Cc1cccnc1O2` (stereo not given), the Potency entry was “inactive”.

Consider `CC(=O)OC(C)(C)C`, for which the Potency entry was “inactive”.

Regarding `CCC(=O)Oc1ccc2c(c1)CC[C@@H]1[C@@H]2CC[C@@]2(C)[C@H]1C[C@@H](OC(=O)CC)[C@@H]2OC(=O)CC`, the Potency result was “inactive”.

`OC[C@@H](O)[C@H](O)[C@@H](O)[C@@H](O)CO`: the Potency entry was “inactive”.

In the case of `CN1CCN(Cc2cc(-c3ccc4[nH]c(=O)oc4c3)co2)[C@@H](c2ccc(F)cc2)C1`, the Potency result is “inactive”.

On to `C=CCn1c(=O)n(CC=C)c(=O)n(CC=C)c1=O`, for which the Potency entry was “inactive”.

Turning to `CCCCOCC`, the Potency entry is “inactive”.

Consider `COC(=O)c1c(C)cc(O)c(C)c1O`, for which the Potency result is “inactive”.

For the molecule `O=C(CO)[C@@H](O)[C@H](O)[C@H](O)CO`, the Potency result was “inactive”.

With `CN(C)CCN(C)CCN(C)C`, the Potency result was “inactive”.

Turning to `CC1=C(C)C(=O)C(CCCCC#CCCCC#CCO)=C(C)C1=O`, the Potency result was “inactive”.

With `CCC=O`, the Potency entry was “inactive”.

For `O=C1OC(=O)c2cc([N+](=O)[O-])ccc21`, the Potency result was “inactive”.

Consider `CCCC(c1cc(C(C)(C)C)c(O)cc1C)c1cc(C(C)(C)C)c(O)cc1C`, for which the Potency was 9.24 µM (active).

Turning to `CCc1cccc(C)c1`, the Potency entry was “inactive”.

Take `CCCCNc1c(C(=O)OCC)c(C)nc2c1cnn2CC`: the Potency entry was “inactive”.

Turning to `OCCC(O)CO` (stereo not given), the Potency result is “inactive”.

`CCCCC(CC)COC(=O)COc1ccc(Cl)cc1C` (stereo not given): the Potency result was “inactive”.

As to `O=Cc1c2ccccc2c(Cl)c2ccccc12`, the Potency result is “inactive”.
